Assay [1] has as its system Escherichia coli ATCC BAA-2469. Briefly: percent growth inhibition of drug + antibiotic vs DMSO control; higher = more growth inhibition. Here is the method:
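Prestwick drugs tested at 20 uM and 7 uM with an antibiotic at 0.125x MIC (16 mg/L when MIC >128 mg/L) against E. coli ATCC BAA-2469 (NDM-1) in CAMHB, 384-well plates, duplicate runs. Percent growth inhibition was computed from OD600 (24 h minus 0 h) relative to DMSO wells. Drug + DMSO-only wells are also given. […]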

The test system of assay [2] is Klebsiella pneumoniae KPC-119. Briefly: percent growth inhibition of drug alone vs DMSO control; higher = more growth inhibition. As to conditions: antibiotic (0.125x MIC): none (0.1% DMSO).
Assay [3] deals with Klebsiella pneumoniae NCTC-13439. The description is as above. As to conditions: antibiotic (0.125x MIC): none (0.1% DMSO).
The subject of assay [4] is Klebsiella pneumoniae KPC-119. Briefly: percent growth inhibition of drug + antibiotic vs DMSO control; higher = more growth inhibition.
Assay [5] has as its system Klebsiella pneumoniae NCTC-13439. The assay is described as above.
Setting [6] is: antibiotic (0.125x MIC): colistin, 7 µM.
The mark [7] stands for this setting: antibiotic (0.125x MIC): colistin, 20 µM.
[8] abbreviates: antibiotic (0.125x MIC): gentamicin, 7 µM.
Where [9] appears, read: antibiotic (0.125x MIC): gentamicin, 20 µM.
[10] abbreviates: antibiotic (0.125x MIC): tigecycline, 7 µM.

Counter-ions that a name gives are not always drawn. ± gives the standard deviation of the averaged measurements.

Turning to `O=C(O)CN(CCN(CC(=O)O)CC(=O)O)CCN(CC(=O)O)CC(=O)O` [Pentetic acid], the percent growth inhibition in assay [1] (antibiotic (0.125x MIC): meropenem, 7 µM) was -3.74 ± 3.2%.
In the case of `O=C1OCCN1/N=C/c1ccc([N+](=O)[O-])o1` [Furazolidone], the “percent growth inhibition of drug alone” value in assay [2] (7 µM) came to 18.3 ± 1.2%; in assay [2] (20 µM), 39.8 ± 1.6%; in assay [3] (7 µM), 17.5 ± 3%; in assay [3] (20 µM), 49.8 ± 1.5%. Further, the percent growth inhibition is 96.1 ± 7% in assay [4] (setting [6]); 99.62 ± 0.88% in assay [4] (setting [7]); 17.8 ± 1.7% in assay [4] (setting [8]); 99.78 ± 0.13% in assay [4] (setting [9]); 17 ± 1.2% in assay [5] (antibiotic (0.125x MIC): ciprofloxacin, 7 µM); 99.97 ± 0.19% in assay [5] (antibiotic (0.125x MIC): ciprofloxacin, 20 µM). Besides, the percent growth inhibition in assay [5] (setting [10]) worked out at 26.3 ± 2.4%.
Turning to `COc1cc(C(=O)NCc2ccc(OCCN(C)C)cc2)cc(OC)c1OC` [Trimethobenzamide hydrochloride], in assay [1] (setting [8]), the percent growth inhibition was 0.833 ± 1.4%.
`CC(C)Nc1cccnc1N1CCN(C(=O)c2cc3cc(NS(C)(=O)=O)ccc3[nH]2)CC1` [Delavirdine]: the “percent growth inhibition of drug alone” value in assay [2] (7 µM) is -0.164 ± 2.9%; in assay [2] (20 µM), -1.86 ± 1%. The percent growth inhibition in assay [4] (setting [6]) was -6.39 ± 0.99%.
On to `CCCCNc1c(C(=O)OCC)c(C)nc2c1cnn2CC` [Tracazolate hydrochloride], for which the percent growth inhibition in assay [1] (setting [8]) is 0.683 ± 0.77%.
In the case of `CC(C)NC[C@H](O)COc1ccc(CC(N)=O)cc1` [(S)-(-)-Atenolol], the “percent growth inhibition of drug alone” value was 0.932 ± 4.5% in assay [2] (7 µM) and -0.0403 ± 1.4% in assay [2] (20 µM). The percent growth inhibition in assay [4] (setting [7]) was -1.42 ± 6%.
The like results for `C=C1c2c(Cl)ccc(O)c2C(=O)C2=C(O)[C@]3(O)C(=O)C(C(N)=O)=C(O)[C@@H](N(C)C)[C@@H]3[C@@H](O)[C@H]12.O=C(O)c1cc(S(=O)(=O)O)ccc1O` [Meclocycline sulfosalicylate] were, in that order, 2.09 ± 6.8%, 7.24 ± 1.1% and 10.3 ± 2.3%.
As for `Oc1c(Cl)cc(Cl)c2cccnc12` [Chloroxine], the percent growth inhibition in assay [1] (setting [8]) is 40 ± 13%; in assay [1] (setting [9]), 112 ± 19%.
For `CO[C@H]1/C=C/O[C@@]2(C)Oc3c(C)c(O)c4c(O)c(c(/C=N/N5CCN(C6CCCC6)CC5)c(O)c4c3C2=O)NC(=O)/C(C)=C\C=C\[C@H](C)[C@H](O)[C@@H](C)[C@@H](O)[C@@H](C)[C@H](OC(C)=O)[C@@H]1C` [Rifapentine], the “percent growth inhibition of drug alone” value in assay [2] (7 µM) came to 2.17 ± 1.7%; in assay [2] (20 µM) it was 34.82 ± 0.22%; in assay [3] (7 µM), 6.76 ± 7.4%; in assay [3] (20 µM), 11.1 ± 17%. For the same compound, the percent growth inhibition in assay [4] (setting [7]) was determined as 93.01 ± 0.93%; in assay [4] (setting [8]) it was 4.75 ± 13%; in assay [5] (setting [10]), 14.7 ± 5.3%; in assay [5] (antibiotic (0.125x MIC): tigecycline, 20 µM), 42.9 ± 12%.
For the compound `CCCCOC(=O)c1ccc(N)cc1` [Butamben], the figures for the “percent growth inhibition of drug alone” value in assay [2] (7 µM) and in assay [2] (20 µM) were -0.672 ± 3.4% and -0.688 ± 0.36%, respectively. Besides, the percent growth inhibition in assay [4] (setting [7]) is 3.33 ± 3%.
`C/C(=C\C(=O)OCCCCCCCCC(=O)O)C[C@@H]1OC[C@H](C[C@@H]2O[C@H]2[C@@H](C)[C@H](C)O)[C@@H](O)[C@H]1O` [Mupirocin]: the “percent growth inhibition of drug alone” value in assay [2] (7 µM) turned out to be 1.64 ± 1.8%; in assay [2] (20 µM) it was 6.42 ± 0.11%. For the same compound, the percent growth inhibition in assay [4] (setting [8]) is 16.2 ± 3.3%; in assay [4] (setting [9]), 41.1 ± 2.1%.
In the case of `CCN1CCC[C@H]1CNC(=O)c1c(O)c(Cl)cc(Cl)c1OC` [Raclopride], the “percent growth inhibition of drug alone” value was -0.791 ± 2.4% in assay [2] (7 µM) and 0.378 ± 5.2% in assay [2] (20 µM). In assay [4] (setting [7]), the percent growth inhibition is -4.39 ± 0.64%.
On to `CCn1cc(C(=O)O)c(=O)c2cc(F)c(N3CCN(C)CC3)cc21` [Pefloxacine], for which the entries for the “percent growth inhibition of drug alone” value in assay [2] (7 µM) and in assay [2] (20 µM) were 12.5 ± 1.1% and 51.2 ± 3.2%, respectively. For the same compound, the percent growth inhibition in assay [4] (setting [8]) came out at 11.4 ± 19%.
Take `COc1cc(C)nc(-n2nc(C)cc2OC)n1` [Epirizole]: the “percent growth inhibition of drug alone” value in assay [2] (7 µM) was -1.76 ± 0.66%; in assay [2] (20 µM), -0.885 ± 4.3%. Further, the values for the percent growth inhibition in assay [4] (setting [6]) and in assay [4] (setting [7]) were 55.5 ± 7.9% and -4.39 ± 3.8%, respectively.
On to `OC(c1cc(C(F)(F)F)nc2c(C(F)(F)F)cccc12)C1CCCCN1` (stereo not drawn) [Mefloquine hydrochloride], for which the “percent growth inhibition of drug alone” value in assay [2] (7 µM) is 0.355 ± 6.6%; in assay [2] (20 µM) it was -2.15 ± 1.1%. Further, the percent growth inhibition in assay [4] (setting [6]) was 1.61 ± 13%.
Consider `CC1CCc2cc(F)cc3c(=O)c(C(=O)O)cn1c23` (stereo not drawn) [Flumequine], for which the entries for the “percent growth inhibition of drug alone” value in assay [2] (7 µM) and in assay [2] (20 µM) were 15.15 ± 0.074% and 65.7 ± 2.7%, respectively. For the same compound, the percent growth inhibition in assay [4] (setting [6]) is 88.42 ± 0.76%; in assay [4] (setting [7]), 95.6 ± 2.3%.
For `CC(C)NCC(O)c1ccc(O)c(O)c1` (single isomer, unassigned; (-)) [(-)-Isoproterenol hydrochloride], the “percent growth inhibition of drug alone” value in assay [2] (7 µM) was 0.335 ± 1.6%; in assay [2] (20 µM), 1.39 ± 1.6%. The percent growth inhibition in assay [4] (setting [7]) was 0.725 ± 1.5%.
Take `COc1cccc2c1C(=O)c1c(O)c3c(c(O)c1C2=O)C[C@@](O)(C(=O)CO)C[C@@H]3O[C@H]1C[C@H](N)[C@@H](O)[C@H](C)O1` [Epirubicin hydrochloride]: the “percent growth inhibition of drug alone” value in assay [2] (7 µM) is -1.63 ± 2.7%; in assay [2] (20 µM), -0.106 ± 4.7%. For the same compound, the percent growth inhibition in assay [4] (setting [6]) was -0.818 ± 0.78%.
For `CO[C@@]1(NC(=O)CSCC#N)C(=O)N2C(C(=O)O)=C(CSc3nnnn3C)CS[C@@H]21` [Cefmetazole sodium salt], the “percent growth inhibition of drug alone” value in assay [2] (7 µM) is 2.72 ± 1.2%; in assay [2] (20 µM) it was 32.6 ± 2.3%. The percent growth inhibition in assay [4] (setting [8]) was 3.52 ± 6.6%.
Turning to `Cc1cc(C(C)(C)CC(C)(C)C)ccc1OCCOCC[N+](C)(C)Cc1ccccc1` [Methyl benzethonium chloride], the “percent growth inhibition of drug alone” value in assay [2] (7 µM) is -1.94 ± 2.4%; in assay [2] (20 µM), -2.28 ± 0.9%. Besides, the percent growth inhibition in assay [4] (setting [6]) is 22 ± 6.4%.
`O=C1NCCN1c1ncc([N+](=O)[O-])s1` [Niridazole]: the “percent growth inhibition of drug alone” value in assay [2] (7 µM) was determined as 9.23 ± 8.8%; in assay [2] (20 µM), 74.9 ± 13%. Also, the percent growth inhibition in assay [4] (setting [8]) turned out to be 38.6 ± 6.3%; in assay [4] (setting [9]), 95.7 ± 4.1%.
With `CCC[C@@H]1C[C@@H](C(=O)N[C@@H]([C@H]2O[C@H](SC)[C@H](O)[C@@H](O)[C@H]2O)[C@H](C)Cl)N(C)C1` [Clindamycin hydrochloride], the “percent growth inhibition of drug alone” value stood at 12 ± 1.4% in assay [2] (7 µM) and 28.5 ± 0.74% in assay [2] (20 µM). Further, the percent growth inhibition in assay [4] (setting [6]) was found to be 44.3 ± 4.1%.
Regarding `CO[C@@H]1[C@@H](OC(N)=O)[C@@H](O)[C@H](Oc2ccc3c(O)c(NC(=O)c4ccc(O)c(CC=C(C)C)c4)c(=O)oc3c2C)OC1(C)C` [Novobiocin sodium salt], the “percent growth inhibition of drug alone” value in assay [2] (7 µM) amounted to 0.874 ± 4.5%; in assay [2] (20 µM), 5.13 ± 1.4%. For the same compound, the percent growth inhibition in assay [4] (setting [6]) stood at 34.1 ± 0.68%; in assay [4] (setting [7]), 98.55 ± 0.69%.
Regarding `CC[C@H]1OC(=O)[C@H](C)[C@@H](O[C@H]2C[C@@](C)(OC)[C@@H](O)[C@H](C)O2)[C@H](C)[C@@H](O[C@@H]2O[C@H](C)C[C@H](N(C)C)[C@H]2O)[C@](C)(OC)C[C@@H](C)C(=O)[C@H](C)[C@@H](O)[C@]1(C)O` [Clarithromycin], the entries for the “percent growth inhibition of drug alone” value in assay [2] (7 µM) and in assay [2] (20 µM) were 0.744 ± 2.4% and 3.19 ± 2.3%, respectively. For the same compound, the percent growth inhibition in assay [4] (setting [7]) is 3.22 ± 2.8%.
As for `CN1CCN(c2c(F)cc3c(=O)c(C(=O)O)cn4c3c2SCC4)CC1` [Rufloxacin], the “percent growth inhibition of drug alone” value turned out to be 14.6 ± 2.5% in assay [2] (7 µM) and 83.22 ± 0.72% in assay [2] (20 µM). The percent growth inhibition in assay [4] (setting [6]) amounted to 96.6 ± 3.1%; in assay [4] (setting [7]) it was 93.89 ± 0.36%.
The like results for `CCCCCCCCNC(C)C(O)c1ccc(SC(C)C)cc1` (stereo not drawn) [Suloctidil] were, in that order, -1.6 ± 0.96%, -1.21 ± 1.4%, 3.9 ± 5.4% and 94.63 ± 0.84%.
In the case of `Oc1c(Cl)cc(Cl)c(Cl)c1Cc1c(O)c(Cl)cc(Cl)c1Cl` [Hexachlorophene], the “percent growth inhibition of drug alone” value in assay [2] (7 µM) was determined as 0.779 ± 4.2%; in assay [2] (20 µM) it was 18.8 ± 7.5%. Also, in assay [4] (setting [6]), the percent growth inhibition turned out to be 4.52 ± 2.5%.
With `CS(=O)(=O)c1ccc([C@@H](O)[C@@H](CF)NC(=O)C(Cl)Cl)cc1` [Florfenicol], the “percent growth inhibition of drug alone” value was determined as 32.2 ± 2% in assay [2] (7 µM) and 96.46 ± 0.59% in assay [2] (20 µM). The percent growth inhibition in assay [4] (setting [6]) was 97.49 ± 0.25%; in assay [4] (setting [7]), 88.4 ± 7.8%.
